In article PMC5540273 (PLoS ONE, 2017):

What was measured:
Conditions in all cases: concentration: 1 μM, replicates: in singlicate; n = 1
[1] = test system: T1, MST2
T1 construct: gene STK3

[2] = test system: T2, MST3
T2 construct: gene STK24

[3] = test system: MST4
[4] = test system: MTOR
[5] = test system: MUSK
[6] = test system: MYLK2
[7] = test system: MYLK4
[8] = test system: MYLK
[9] = test system: MYO3A
[10] = test system: MYO3B
[11] = test system: T3, NDR1
T3 construct: gene STK38

[12] = test system: NDR2
[13] = test system: NEK10
[14] = test system: NEK11
[15] = test system: NEK1
[16] = test system: NEK2
[17] = test system: NEK3
[18] = test system: NEK4
[19] = test system: NEK5
[20] = test system: NEK6
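Also: KINOMEscan kinase panel screen.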

SMILES | %Inh [1] | %Inh [2] | %Inh [3] | %Inh [4] | %Inh [5] | %Inh [6] | %Inh [7] | %Inh [8] | %Inh [9] | %Inh [10] | %Inh [11] | %Inh [12] | %Inh [13] | %Inh [14] | %Inh [15] | %Inh [16] | %Inh [17] | %Inh [18] | %Inh [19] | %Inh [20]
O=C(Nc1n[nH]c2nc(-c3nccs3)c(Br)cc12)C1CC1 [SB-742251] | 0% | 0% | 0% | 16% | 0% | 93.4% | 23% | 7% | 0% | 0% | 0% | 0% | 0% | 48% | 0% | 0% | 8% | 21% | 10% | 0%
CCn1c(-c2ccccn2)nc2cnccc21 [SB-736398] | 0% | 0% | 0% | 0% | 5% | 3% | 2% | 0% | 18% | 0% | 6% | 0% | 26% | 39% | 100% | 0% | 12% | 10% | 0% | 0%
COc1ccc(Nc2nccc(-c3cccc(NC(=O)c4cc5cc(F)ccc5[nH]4)c3)n2)cc1 [GSK1229782] | 24% | 15% | 0% | 21% | 6% | 19% | 11% | 31% | 60% | 0% | 0% | 34% | 40% | 16% | 12% | 3% | 12% | 9% | 29% | 1%
O=S(=O)(c1ccc(-c2ccnc3[nH]ccc23)cc1)N1CCCC1 [GSK846226] | 4% | 14% | 0% | 12% | 0% | 3% | 62% | 22% | 10% | 0% | 33% | 38% | 15% | 0% | 12% | 16% | 16% | 0% | 31% | 0%
Fc1cc(Cl)ccc1Nc1ccnc2cc(I)ccc12 [GW551191] | 9% | 0% | 0% | 8% | 0% | 0% | 0% | 11% | 13% | 0% | 18% | 0% | 25% | 0% | 0% | 4% | 0% | 11% | 0% | 0%
CN1C(=O)C(Nc2ccc(Cl)c(C(=O)O)c2)=C(c2ccc(Cl)cc2)C1=O [SB-404290] | 0% | 0% | 33% | 0% | 13% | 0% | 5% | 12% | 11% | 31% | 0% | 1% | 0% | 30% | 0% | 5% | 0% | 21% | 0% | 0%
COc1ccccc1CNC(=O)c1cc(C(=O)c2ccccc2C)c[nH]1 [GSK364507] | 0% | 0% | 0% | 13% | 7% | 6% | 3% | 19% | 6% | 2% | 0% | 0% | 6% | 0% | 0% | 0% | 8% | 14% | 13% | 17%
Nc1nc(-c2nccs2)c(-c2ccnc3ccccc23)s1 [GW693542] | 75% | 0% | 0% | 15% | 15% | 11% | 0% | 11% | 3% | 0% | 17% | 30% | 19% | 12% | 0% | 0% | 4% | 0% | 3% | 0%
Cc1c(O)cccc1Nc1ccnc2ccc(C(F)(F)F)cc12.Cl [GW466413] | 0% | 0% | 0% | 0% | 0% | 0% | 0% | 0% | 0% | 0% | 0% | 0% | 16% | 0% | 0% | 0% | 0% | 0% | 0% | 0%
Cn1cncc1-c1ccc2ncnc(Nc3ccc(OCc4ccccc4)cc3)c2c1 [GW320571] | 0% | 0% | 0% | 30% | 21% | 20% | 0% | 6% | 0% | 0% | 0% | 0% | 3% | 0% | 0% | 0% | 0% | 11% | 0% | 6%
CC(=O)Nc1nc2cnc(Nc3cc(NC(=O)c4cccc(CCC#N)c4)ccc3C)nc2s1 | 27% | 3% | 0% | 0% | 0% | 0% | 6% | 27% | 13% | 0% | 0% | 22% | 13% | 0% | 0% | 2% | 7% | 0% | 0% | 14%
Cn1ccc2ncnc(Oc3cccc(C(=O)Nc4ccccc4)c3)c21 | 13% | 20% | 7% | 0% | 0% | 0% | 4% | 0% | 0% | 4% | 14% | 0% | 0% | 0% | 0% | 0% | 0% | 0% | 0% | 17%
COc1ccccc1-c1ccc2c(NC(=O)C3CC3)n[nH]c2n1 [SB-711239] | 0% | 0% | 0% | 30% | 0% | 23% | 0% | 12% | 0% | 0% | 8% | 0% | 11% | 33% | 0% | 22% | 0% | 6% | 0% | 4%
Fc1cc(Cl)ccc1Nc1ccnc2cc(-c3ccc(CN4CCCCC4)o3)ccc12 [GW560116] | 0% | 15% | 0% | 0% | 0% | 27% | 5% | 11% | 31% | 0% | 9% | 18% | 5% | 4% | 0% | 0% | 0% | 0% | 4% | 0%
CN(C)CCN(C)C(=O)c1cc(-c2ccncc2)c(-c2ccc(Cl)c(O)c2)o1.Cl.Cl [SB-710397] | 0% | 0% | 0% | 33% | 18% | 11% | 0% | 10% | 0% | 0% | 1% | 36% | 33% | 29% | 0% | 0% | 26% | 20% | 8% | 0%
